The structures appear in SMILES notation.

Solute carrier family 2, facilitated glucose transporter member 1 (Homo sapiens), sequence (P11166 whole entry): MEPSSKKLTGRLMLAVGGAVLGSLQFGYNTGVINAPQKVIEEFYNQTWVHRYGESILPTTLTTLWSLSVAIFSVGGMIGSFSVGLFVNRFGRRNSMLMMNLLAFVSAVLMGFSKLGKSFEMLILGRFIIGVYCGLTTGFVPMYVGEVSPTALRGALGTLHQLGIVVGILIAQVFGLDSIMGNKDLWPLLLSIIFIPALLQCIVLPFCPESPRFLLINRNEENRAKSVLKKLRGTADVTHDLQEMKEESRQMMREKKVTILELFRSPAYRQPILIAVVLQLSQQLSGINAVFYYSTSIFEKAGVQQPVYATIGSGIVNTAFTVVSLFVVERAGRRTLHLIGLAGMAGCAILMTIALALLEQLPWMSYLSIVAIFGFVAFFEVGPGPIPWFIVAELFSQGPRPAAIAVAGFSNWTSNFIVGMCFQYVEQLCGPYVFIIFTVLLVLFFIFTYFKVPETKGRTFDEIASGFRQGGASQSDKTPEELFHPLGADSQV

This assay has as its target Solute carrier family 2, facilitated glucose transporter member 1 (Homo sapiens) (UniProt P11166). The experiment in a line: ST_JUDE_LEISH: Cytotoxicity at 2uM final concentration against transgenic Leishmania Mexicana promastigotes LmGLUT1 that are glucose transport deficient and complemented with the human glucose transporter GLUT1. Activity is measured by DNA content using SYBR green in vitro. It counts as functional.
One may read the inhibition as the change of the read-out against control, counted positive when it falls. For `Cc1cccc(C(=O)Nc2ccnc(N3CCC(N(C)Cc4cccc(C#N)c4)CC3)c2)c1`, the inhibition amounted to 4.5%.

For the compound `Cc1cccc2nc(-c3cccc(-c4ccc(NC(=O)Nc5ccc(Cl)cc5)cc4)c3)[nH]c12`, the inhibition is 4.43%.

`CCOC(=O)N1CCN(CCCNc2c3ccccc3nc3ccccc23)CC1`: the inhibition worked out at 6.23%.

As to `CC(C)OC(=O)c1ccc(NC(=O)N[C@@H](Cc2ccc(O)cc2)C(=O)NC2CCC(CCN3C4CCC3c3ccccc34)CC2)cc1` (stereo partly specified), the inhibition is 3.08%.

As to `Cc1ccc(Nc2nccc(Nc3ccc4c(C)n[nH]c4c3)n2)cc1F`, the inhibition came to 3.22%.

As to `CNC(=O)c1cc(S(=O)(=O)Nc2ccc(OC)cc2)cs1`, the inhibition came out at 0.48%.

Take `CCN(C)C(=O)n1ncc2c3c(N)nc(N)nc3ccc21`: the inhibition amounted to 3.44%.

As for `NC(=O)C1CCN(Cc2cccc(-c3cccc(-c4nc5cc(F)ccc5[nH]4)c3)c2)CC1`, the inhibition is -0.94%.

Take `CC(C)C(NC(=O)Cc1cccc2ccccc12)C(=O)Nc1cccc(C#N)c1` (stereo unspecified): the inhibition was determined as 2.08%.

As for `Nc1nccc2ccc(-c3ccnc(NCc4cccnc4)n3)cc12`, the inhibition worked out at 9.29%.

Take `COc1ccc(CN2C(=S)N(Cc3ccccc3)C(=O)C2CC(=O)Nc2ccccc2)cc1OC` (stereo unspecified): the inhibition amounted to 0.79%.

Consider `Cc1ccc(Cn2nc(Cl)c(N3CCCNCC3)cc2=O)cc1NC(=O)Nc1ccc(-c2ccccc2)cc1`, for which the inhibition is -1.89%.

In the case of `COc1ccc2ccccc2c1CCCCN1CCN(CC(c2ccc(F)cc2)N2CCN(C3CCCC3)CC2)CC1` (stereo unspecified), the inhibition was determined as 2.16%.

Consider `COc1ccc(C=C2SC(=N)N(c3ccccc3OC)C2=O)cc1`, for which the inhibition is 6.44%.

As to `Fc1ccc2[nH]c(-c3cccc(-c4ccc(CNCCN5CCNCC5)cc4)c3)nc2c1`, the inhibition is -0.21%.

As for `O=C(N[C@H]1CCN(Cc2ccc(OCCCN3CCCCC3)cc2)C1)c1cc(Cl)cc(Cl)c1`, the inhibition turned out to be 1.71%.

For the origin of these results see ChEMBL document CHEMBL3433997, “St. Jude Leishmania screening dataset” (2016).
